Inconclusive results are not listed. Where a call stands in place of a potency, no number is given. Active and inactive are the calls of the source. The call rests on the fitted dose curve; in most records, active means well fitted inhibition curve with a large enough effect; inconclusive means small, poorly fitted or top-dose-only effect, or effect the other way; inactive means flat fitted curve, though single readings scatter.
These compounds were tested against Thyroid hormone receptor beta (Homo sapiens) (UniProt P10828) (assay: Concentration Response Confirmation Assay for Inhibitors of the Interaction of Thyroid Hormone Receptor and Steroid Receptor Coregulator 2, Fluorescein Fluoroprobe). Settings: TRbeta LBD / fluorescein-SRC2 peptide, fluorescence polarization, 5 h; series mostly up to 92.2 µM.
Excerpt: NIH Molecular Libraries Probe Production Network [MLPCN] NIH Chemical Genomics Center [NCGC] MLPCN Grant: DK058080 Assay Provider: R. Kip Guy, St. Jude Children's Research Hospital NCGC Assay Overview: Thyroid receptor (TR) regulates many homeostatic processes including basal metabolism, cardiovascular function, body weight, and lipid trafficking. TR modulators are potential therapeutics for obesity and hyperlipidemias but current thyroid analogs have undesirable side effects, particularly cardiac stimulation. To identify inhibitors that specifically prevent the interaction of TR with the steroid receptor coregulator 2 (SRC2), a fluorescence polarization assay was screened (Arnold et al., 2006). This assay detects interaction of the ligand-binding domain of human TRbeta with a fluorescein labeled SRC2 peptide, corresponding to a 20 amino acid region of the nuclear receptor interaction domain. Small molecule inhibitors that block the interaction of TR and SRC2 are detected by a decrease in fluorescence polarization. This assay is a confirmation assay for AID 1469. Arnold, L. A.; Estebanez-Perpina, E.; Togashi, M.; Shelat, A.; Ocasio, C. A.; McReynolds, A. C.; Nguyen, P.; Baxter, J. D.; Fletterick, R. J.; Webb, P.; Guy, R. K. A high-throughput screening method to identify small molecule inhibitors of thyroid hormone receptor coactivator binding. Sci STKE 2006, p 13.
NCGC Assay Protocol Summary: Five uL/well 0.6 uM TRbeta and 20 nM SRC2 Fluorescein in protein buffer (20mM Tris hydrochloride, 100mM NaCl, 10% glycerol, 1mM EDTA, 0.01% NP-40, 1mM DTT, 1uM T3 and 5% DMSO) was dispensed into black solid 1536-well plates (Grenier) using a solenoid-based dispenser. Following transfer of 23 nL compound or DMSO vehicle by a pin tool, the plates were centrifuged 15 s at 1000 RPM and incubated 5 hr at ambient temperature. The plates were read by an Envision (Perkin Elmer) to detect fluorescence polarization of SRC2 Fluorescein (480 nm excitation and 535 nm emission). Data were normalized to unbound (all components except TRbeta) and bound SRC2 Fluorescein controls. In this assay, we provide % activity data for each concentration as well as potencies for the active compounds. Keywords: NIH Roadmap, MLPCN, MLI, MLSMR, qHTS, NCGC, qHTS, thyroid hormone receptor, steroid receptor coactivator, fluorescence polarization

Sequence of Thyroid hormone receptor beta (Homo sapiens) (P10828 whole entry, looked up, the tested form may be a part): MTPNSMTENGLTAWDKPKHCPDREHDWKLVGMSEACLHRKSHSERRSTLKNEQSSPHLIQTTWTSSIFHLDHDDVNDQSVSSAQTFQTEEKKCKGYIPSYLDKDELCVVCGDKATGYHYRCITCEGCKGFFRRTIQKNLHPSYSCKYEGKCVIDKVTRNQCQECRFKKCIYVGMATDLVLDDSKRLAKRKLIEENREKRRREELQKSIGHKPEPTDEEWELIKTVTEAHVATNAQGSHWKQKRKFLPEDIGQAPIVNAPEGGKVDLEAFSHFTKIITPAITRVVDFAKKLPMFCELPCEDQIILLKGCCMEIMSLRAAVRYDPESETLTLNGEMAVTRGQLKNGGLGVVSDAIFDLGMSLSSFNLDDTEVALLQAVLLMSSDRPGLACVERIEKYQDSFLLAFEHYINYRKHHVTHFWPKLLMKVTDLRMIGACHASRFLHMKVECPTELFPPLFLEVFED

SMILES	Potency	activity, negative = inhibition
Cc1cc(C)cc(OCC(=O)NCCc2nc3ccccc3[nH]2)c1	inactive	–
Nc1cc(-c2ccncc2)c[nH]c1=O	inactive	–
CC(=O)c1cccc(NC(=O)COC(=O)c2ccc(S(C)(=O)=O)c([N+](=O)[O-])c2)c1	–	-8.61% [at 11.6 µM] (inactive)
CCCc1cc(=O)[nH]c(=S)[nH]1	inactive	–
O=C(O)/C=C/C(=O)Nc1ccc(SC(F)(F)C(F)(F)C(F)(F)F)cc1	4.47 µM (active)	–
CCOc1cc(C(c2c(C)[nH][nH]c2=O)c2c(C)[nH][nH]c2=O)ccc1OC(=O)c1cccc([N+](=O)[O-])c1	15.8 µM (active)	–
O=c1[nH]c(Nc2ccccc2)cc2ccccc12	25.1 µM (active)	–
CN(C(=S)Nc1cccnc1)c1ccc(O)cc1	inactive	–
COc1cc(NC(C)CCCN)c2ncccc2c1 (stereo not given)	inactive	–
CCN(CC)S(=O)(=O)c1cccc(N=NC2=C(O)CCCC2=O)c1	–	-3.56% [at 0.0112 µM] (inactive)
O=C(Nc1nc2ccc(Cl)cc2s1)c1ccc(N2CCCCC2)c([N+](=O)[O-])c1	inactive	–
C/C(=C\C(=O)c1ccccc1)Nc1ccc(O)cc1	–	-2.06% [at 11.6 µM] (inactive)
CCCCOc1ccc(C(=O)CCN2CCCCC2)cc1	2.51 µM (active)	–
Oc1ccc2ccccc2c1/C=N/c1nc2c(s1)CCCC2	31.6 µM (active)	–
CC1(C)CC(=O)C(N=Nc2cccc(S(=O)(=O)N3CCOCC3)c2)=C(O)C1	inactive	–
Cc1ccc2c(CC(=O)Nc3c(C(=O)c4ccc(F)cc4)oc4ccccc34)coc2c1C	inactive	–
Cc1cc2ccccc2n1CCNC(=O)C(C)Oc1ccccc1 (stereo not given)	inactive	–
CN(CCO)c1nc(N)c2c(N)nc3c(c2c1C#N)CC(=O)N3C1CCCC1	–	-0.749% [at 11.6 µM] (inactive)
Cc1nc2c3cc(F)ccc3n(Cc3ccccc3F)c2s1	inactive	–
Nc1cccnc1Sc1cc(Cl)c(Cl)cc1Cl	inactive	–

SMILES	Potency	activity, negative = inhibition
CN1CCc2ccc3c4c2[C@]1(C)Cc1cccc(c1-4)OCO3	44.7 µM (active)	–
Cc1ccc(OC(=S)Nc2ccc(O)cc2)cc1	inactive	–
C=CCSc1nnc2n(-c3ccccc3OC)c(=O)c3c4c(sc3n12)CCC4	inactive	–
Cc1nnc(SCC(=O)Nc2ccc(N(C)C)cc2)[nH]c1=O	inactive	–
Cc1cc2c(NC(=O)Nc3ccccc3)cccc2nn1	–	-4.49% [at 0.0112 µM] (inactive)
CCc1ccc2c(c1)c1nc(C)sc1n2CC	inactive	–
Cn1cc[nH]c1=S	inactive	–
COc1ccc(-c2nc(CS(=O)CC(=O)NCc3ccccn3)c(C)o2)cc1 (stereo not given)	35.5 µM (active)	–
Cn1c(=O)[nH]c2nnc(-c3ccc(Cl)c(Cl)c3)nc2c1=O	inactive	–
CCN(C(=O)C1CCCN(c2ncnc3onc(-c4ccc(F)cc4)c23)C1)c1ccccc1 (stereo not given)	inactive	–
O=c1cc(C23CC4CC(CC(C4)C2)C3)[nH][nH]1	inactive	–
C=CC(=O)OCCOc1ccccc1	50.1 µM (active)	–
CCOc1cc(N2CCOCC2)c(OCC)cc1NC(C)C(=O)N1CCN(CC)CC1 (stereo not given)	inactive	–
Cc1nc2ccccc2n2c(O)c(CC(=O)O)cc12	8.91 µM (active)	–
CCCCCCN=CC1=C(O)CC(C)(C)CC1=O	–	4.31% [at 0.0112 µM] (inactive)
CCOC(=O)c1cnc2nc(NCc3ccc(OC)c(OC)c3)[nH]n2c1=O	inactive	–
CC1=NN(Cc2ccccc2)C(=O)C1	inactive	–
Cc1ccc(-c2nc(S(=O)(=O)c3ccc(F)cc3)c(SCC(=O)NCC3CCCO3)o2)cc1 (stereo not given)	inactive	–
O=C(O)/C=C/C(=O)Nc1ccc(OC(F)(F)F)cc1Br	50.1 µM (active)	–
N/C(Cc1cccc2ccccc12)=N\OC(=O)c1cccs1	–	-6.32% [at 5.76 µM] (inactive)

— PubChem BioAssay AID1570 (National Center for Advancing Translational Sciences (NCATS), 2009)
